Test in all cases: NCI-60 one-dose screen, 48 h (100 = growth as untreated, 0 = no growth, -100 = all killed)
What all share (details): 10 µM unless noted

The subject of experiment [1] is NCI-H23 lung.
For experiment [2], the system named is NCI-H226 lung.
The test system of experiment [3] is NCI-H322M lung.
For experiment [4], the system named is HOP-62 NSCLC.
Experiment [5] relates to HOP-92 NSCLC.
Experiment [6] concerns NCI-H522 lung.
Experiment [7] has as its system A549/ATCC NSCLC.
Experiment [8] has as its system 786-0 renal.
In experiment [9] the test system is COLO 205 colon.
Experiment [10] relates to DU-145 prostate.
Experiment [11] concerns K-562 leukemia.
In experiment [12] the test system is MALME-3M melanoma.
Experiment [13] has as its system MDA-MB-231 breast.
For experiment [14], the system named is RXF 393 renal.
Experiment [15] concerns SF-268 CNS.
The subject of experiment [16] is SF-295 CNS.
The test system of experiment [17] is SF-539 CNS.
Experiment [18] concerns UACC-257 melanoma.
The subject of experiment [19] is M14 melanoma.

The panel holds about 83,000 compounds, 20% with a hit somewhere; the sample as a whole holds those more often.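 Cells were grown in 96-well plates and exposed to the test compound at a single concentration for 48 hours; results are reported as percent growth, with values below 10 considered active.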 Values without a mark were called inactive. Active and inactive are the calls of the source.

We go through eight compounds from PubChem BioAssay (NCI).

Take `Cc1ccc(CCC(=O)Nc2ncc(Cc3cc(Cl)ccc3Cl)s2)o1`: the growth in [1] was 31.9%; in [2], 45.5%; in experiment [3] it was 33.3%; in experiment [4], 35.6%; in experiment [5] it was 56.6%; in experiment [6], 3.08% (active). Moreover, the growth in experiment [7] is 23.1%; in [8], 26.1%; in experiment [9], 2.59% (active); in experiment [10], 13.8%; in [11], 9.78% (active); in experiment [12], 41.5%. Besides, the growth in experiment [13] was 12.4%; in experiment [14] it was -8.55% (active); in experiment [15], 57.6%; in [16], 7.41% (active); in experiment [17] it was -16.4% (active); in experiment [18] it was 66.9%. Moreover, the growth in experiment [19] is 6.18% (active).
As to `Cc1ccc(NCCN(C)C)c2c(=O)c3ccccc3sc12`, the growth is 40.5% in experiment [1]; 32.3% in [2]; 53.5% in [3]; 36.2% in experiment [4]; 30.4% in experiment [5]; 16.8% in experiment [6]. In addition, the growth in [7] is 7.25% (active); in experiment [8] it was 24.2%; in [9] it was -53.5% (active); in [10], 23.8%; in [11], 21.3%; in experiment [12], 76.4%. For the same compound, the growth in experiment [13] was 24.3%; in experiment [14] it was 2.41% (active); in experiment [15], 17.1%; in experiment [16] it was 29.4%; in [17] it was 30.8%; in experiment [18], 1.5% (active). In addition, the growth in experiment [19] was 5.06% (active).
As to `CNC(=O)NCC1OC(n2cnc3c(NC(=O)Nc4ccccc4)ncnc32)C(O[Si](C)(C)C(C)(C)C)C1CC(=O)N(C)OC` (stereo not given), the growth in experiment [1] is 48.2%; in experiment [2], 40.6%; in [3] it was 78.8%; in [4], 60.3%; in [5], -34.3% (active); in experiment [6] it was 65.9%. For the same compound, the growth was 2.06% (active) in experiment [7]; 47.4% in [8]; -100% (active) in experiment [9]; 25.3% in experiment [10]; 16.1% in [11]; 12.3% in experiment [12]. The growth was 15.2% in experiment [13]; -68.2% (active) in experiment [14]; 33.2% in experiment [15]; -41.2% (active) in experiment [16]; 0.123% (active) in experiment [17]; 5.59% (active) in experiment [18]. In experiment [19], the growth was 34.4%.
With `CCCCNC(=O)Oc1ccc2c(=O)c3sc4c(=O)c5ccccc5c(=O)c4c3c(=O)c2c1`, the growth in [1] is -47.6% (active); in experiment [2] it was -89% (active); in experiment [3] it was -96.8% (active); in experiment [4] it was -79.1% (active); in experiment [5] it was -30.4% (active); in experiment [6] it was -69.5% (active). The growth in [7] was -61.8% (active); in experiment [8], -37% (active); in [9], -84.9% (active); in experiment [10], -98.5% (active); in [11], -34.3% (active); in [12] it was -98% (active). In addition, the growth in experiment [13] was -22.2% (active); in experiment [14] it was -87.1% (active); in experiment [15] it was -48.1% (active); in experiment [16], -98.1% (active); in [17], -96.6% (active); in experiment [18] it was -95.7% (active). In experiment [19], the growth was -77.6% (active).
Turning to `CC(=O)c1ccc(NCC(=O)Nc2ccccn2)cc1`, the growth in experiment [1] is 96.4%; in experiment [2], 91.3%; in [3], 103%; in experiment [4], 98.7%; in experiment [5] it was 103%; in [6], 107%. The growth in [7] is 104%; in experiment [8] it was 102%; in experiment [10], 107%; in [11] it was 95.6%; in experiment [12], 97.6%; in experiment [13] it was 94.1%. In addition, the growth was 117% in experiment [14]; 97.1% in experiment [15]; 109% in experiment [16]; 106% in experiment [17]; 106% in experiment [18]; 106% in experiment [19].
`O=C1/C(=C\c2c[nH]c3ccccc23)c2ccccc2N1c1c(Cl)cccc1Cl`: the growth in experiment [1] was -80.1% (active); in experiment [2], 14.7%; in [3], 18.8%; in experiment [4], 19.6%; in [5], -13.7% (active); in experiment [7], 0.113% (active). In addition, the growth in experiment [8] is -37.7% (active); in experiment [9], -100% (active); in experiment [10], 14.5%; in [11], -0.66% (active); in experiment [12], -16.8% (active); in experiment [13], -2.7% (active). The growth was -43.5% (active) in [14]; 23.7% in [15]; -47.9% (active) in [16]; -59.9% (active) in experiment [17]; 23.6% in [18]; -86.3% (active) in experiment [19].
In the case of `COC(=O)[C@]12CC[C@@H](C)[C@H](C)[C@@H]1C1=CC[C@@H]3[C@@]4(C)C(C=O)=C[C@@](C)(COS(C)(=O)=O)[C@@H]4C(=O)C[C@@]3(C)[C@]1(C)CC2`, the growth in experiment [1] was 35.3%; in [2], 67.2%; in [3] it was 89.2%; in [4], 41.7%; in experiment [5] it was 39.8%; in experiment [6], 22.2%. In addition, the growth in experiment [7] is 27.6%; in experiment [8], 40.7%; in experiment [9] it was 32.1%; in experiment [10], 41.2%; in [11] it was 21.3%; in experiment [12] it was 83.6%. Further, the growth in experiment [13] was 37.2%; in [14] it was 73.8%; in experiment [15] it was 40.2%; in [16] it was 37.3%; in experiment [17], 65.7%; in experiment [18], 52.6%. In addition, the growth in experiment [19] is 36.8%.
`CN(C)c1ccc(/C=C/C(=O)c2cccc(Nc3nc(Nc4ccccc4)nc(Nc4ccccc4)n3)c2)cc1`: the growth is 82.7% in experiment [1]; 94% in experiment [2]; 93.5% in [3]; 86.5% in experiment [4]; 46.9% in [5]; 87.3% in [6]. For the same compound, the growth is 85.6% in experiment [7]; 88.2% in experiment [8]; 81.5% in experiment [9]; 99.4% in [10]; 67.7% in experiment [11]; 88.2% in experiment [12]. The growth is 81.8% in [13]; 77.5% in experiment [14]; 97.2% in experiment [15]; 129% in experiment [16]; 87.9% in experiment [17]; 110% in [18]. For the same compound, in experiment [19], the growth is 91.5%.
